Measured values: PubChem BioAssay (NCATS)
Results filed as inconclusive are left out. The source made the active and inactive calls. Calls come from the whole dose curve; as a rule, active = well fitted curve in the direction sought with a large enough effect; inconclusive = small, poorly fitted or top-dose-only effect, or another doubt; inactive = no such curve, though single readings can be large; an effect the other way counts as inactive or inconclusive.

Assays:
[1] = P-glycoprotein substrates identified in KB-8-5-11 adenocarcinoma cell line, qHTS therapeutic library screen (AID 1346987); note: nearly all actives have a fitted effect of over 65% in size; note: potency is the fitted concentration of half-maximal effect; for activity change, negative = cytotoxicity: % is set by controls: 0 for no effect and ±100 for the full control effect
Procedure, shortened: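 KB-8-5-11, a colchicine-selected P-gp-overexpressing KB-3-1 subline, was grown without colchicine for the assay. Cells were seeded at 500 cells/well, dosed in concentration-response and incubated 72 h at 37 degree C, 5% CO2. Viability was read by CellTiter-Glo luminescence.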

[2] = test system: Zika virus NS2B-NS3 protease (linked construct); assay: Primary screen NINDS Rhodamine qHTS for Zika virus inhibitors (AID 1347160); note: nearly all actives have a fitted effect of over 55% in size; for activity change, negative = inhibition: % is set by controls: 0 for no effect and ±100 for the full control effect
Procedure, shortened: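 Kinetic fluorescence (Ex 480 nm, Em 540 nm) over 15 min with 1.5 microM Rhodamine110 peptide and 25 nM linked protease.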

[3] = target: Glutathione peroxidase 1 (Homo sapiens) (UniProt P07203); assay: Primary qHTS Assay for Inhibitors of Recombinant Selenoprotein Glutathione Peroxidase 1 (GPX1) (AID 1845191); note: nearly all actives have a fitted effect of over 65% in size; for activity, negative = inhibition: % is set by controls: 0 for no effect and ±100 for the full control effect
Sequence of Glutathione peroxidase 1 (Homo sapiens) (P07203 whole entry, looked up): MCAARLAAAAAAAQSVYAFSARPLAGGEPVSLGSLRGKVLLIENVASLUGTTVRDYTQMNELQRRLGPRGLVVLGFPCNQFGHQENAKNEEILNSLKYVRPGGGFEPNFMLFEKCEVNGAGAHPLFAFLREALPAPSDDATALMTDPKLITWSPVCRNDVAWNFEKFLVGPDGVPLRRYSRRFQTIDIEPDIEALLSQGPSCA
Procedure, shortened: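 Recombinant GPX1 (10 nM final) was preincubated with compound for 30 min at room temperature, then reacted with 1 mM GSH, 0.5 mM CHP, 0.5 mM NADPH and 100 nM glutathione reductase; NADPH fluorescence (340/450 nm) was read at 0 and 15 min.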

[4] = target: Phospholipid hydroperoxide glutathione peroxidase GPX4 (Homo sapiens) (UniProt P36969); assay: Primary qHTS Assay for Inhibitors of Recombinant Selenoprotein Glutathione Peroxidase 4 (GPX4) (AID 1845192); note: % is set by controls: 0 for no effect and ±100 for the full control effect; nearly all actives have a fitted effect of over 65% in size
Sequence of Phospholipid hydroperoxide glutathione peroxidase GPX4 (Homo sapiens) (P36969 whole entry, looked up): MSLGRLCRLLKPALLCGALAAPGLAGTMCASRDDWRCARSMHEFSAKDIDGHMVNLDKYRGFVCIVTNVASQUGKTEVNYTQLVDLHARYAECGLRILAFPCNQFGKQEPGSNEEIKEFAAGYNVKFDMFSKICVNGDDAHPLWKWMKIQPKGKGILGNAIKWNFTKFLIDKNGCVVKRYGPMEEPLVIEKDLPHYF
Procedure, shortened: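 GR-coupled readout: 100 nM GR, 1 mM GSH, 0.5 mM NADPH; NADPH fluorescence (ex 340/em 450 nm) read at t=0 and after 15 min RT. GPX4 200 nM, preincubated 30 min with compound; substrate 0.5 mM CHP.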

[5] = target: Luciferin 4-monooxygenase (Photinus pyralis) (UniProt P08659); assay: Primary firefly luciferase (FLuc) qHTS assay for identification of artifact compounds. (AID 1845220); conditions: outcome: dose series up to 54.1 µM unless noted;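 note: plate controls were DMSO vehicle for no effect and no enzyme for full effect; nearly all actives have a fitted effect of over 60% in size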
Procedure, shortened: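 Reaction readout was CCD-imaged luminescence, taken 5 min after adding 10 nM purified firefly enzyme to compound-treated wells holding 10 uM luciferin and ATP in pH 7.6 buffer.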

[6] = test system: Nanoluciferase (engineered Oplophorus gracilirostris luciferase); assay: Primary Nanoluciferase (NLuc) qHTS assay for identification of artifact compounds. (AID 1845222);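 note: NLuc secreted into diluted conditioned medium of S16 cells; 0% = DMSO and -100% = no enzyme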
Procedure, shortened: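 Concentration-response data were obtained by luminescence after 5 min with Nano-Glo substrate at 1:100. The enzyme was diluted S16 NLuc-expressing cell medium, preincubated with compound for 15 min at RT. Curves were fitted with a 4-parameter Hill model.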

CAOV3 = assay: Primary qHTS to identify gynecologic anti-cancer compounds using libraries of approved drugs and bioactive compounds (AID 1345084); conditions: Gynecologic cancer cell panel viability, ATPlite luminescence, 48 h; series mostly up to 57.5 µM; note: nearly all actives have a fitted effect of over 55% in size; note: potency is the fitted concentration of half-maximal effect
Procedure, shortened: (§1)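 Cells, 1,000 per well, plated 16 h, then exposed 48 h at 37 C to compounds. Viability by ATPlite luminescence after 15 min at room temperature.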

CASKI = assay: as above; conditions: Gynecologic cancer cell panel viability, ATPlite luminescence, 48 h; series mostly up to 57.5 µM
Procedure, shortened: as §1

Es-2 = assay: as above; conditions: Gynecologic cancer cell panel viability, ATPlite luminescence, 48 h; series mostly up to 57.5 µM
Procedure, shortened: as §1

HeLa = assay: as above; conditions: Gynecologic cancer cell panel viability, ATPlite luminescence, 48 h; series mostly up to 57.5 µM
Procedure, shortened: as §1

Hek293T = assay: as above; conditions: Gynecologic cancer cell panel viability, ATPlite luminescence, 48 h, control line for the selectivity index; series mostly up to 57.5 µM
Procedure, shortened: as §1

JEG-3 = assay: as above; conditions: Gynecologic cancer cell panel viability, ATPlite luminescence, 48 h; series mostly up to 57.5 µM
Procedure, shortened: as §1

OV90 = assay: as above; conditions: Gynecologic cancer cell panel viability, ATPlite luminescence, 48 h; series mostly up to 57.5 µM
Procedure, shortened: as §1

PA-1 = assay: as above; conditions: Gynecologic cancer cell panel viability, ATPlite luminescence, 48 h; series mostly up to 57.5 µM
Procedure, shortened: as §1

Tov-21-G = assay: as above; conditions: Gynecologic cancer cell panel viability, ATPlite luminescence, 48 h; series mostly up to 57.5 µM
Procedure, shortened: as §1

Tov112D = assay: as above; conditions: Gynecologic cancer cell panel viability, ATPlite luminescence, 48 h; series mostly up to 57.5 µM
Procedure, shortened: as §1

[7] = target: Calcium and integrin-binding protein 1 (Homo sapiens) (UniProt Q99828); assay: Primary qHTS for Identification of Calcium Integrin Binding Protein 1 (CIB1) Competitor (AID 1508620);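 note: GST tagged CIB1 binding a fluorescein labelled alphaIIb integrin peptide tracer; top concentration of the series differs between compounds; % is set by controls: 0 for no effect and ±100 for the full control effect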
Sequence of Calcium and integrin-binding protein 1 (Homo sapiens) (Q99828 whole entry, looked up): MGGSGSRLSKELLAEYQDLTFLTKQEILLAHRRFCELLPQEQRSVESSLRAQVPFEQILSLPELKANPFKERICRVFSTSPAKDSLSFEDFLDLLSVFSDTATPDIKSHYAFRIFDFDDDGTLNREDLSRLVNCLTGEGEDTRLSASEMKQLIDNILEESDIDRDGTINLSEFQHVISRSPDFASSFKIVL
Procedure, shortened: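 Fluorescence polarization competition: CIB1-GST (1 uM final) preincubated with compound 15 min at room temperature, then FITC-labeled alphaIIb peptide (100 nM final) added for another 15 min. Polarization read at Ex 480/Em 540.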

NIH3T3 = assay: Cytotoxic Profiling of Annotated Libraries Using Quantitative High-Throughput Screening (AID 1296008); conditions: Five cell lines viability, CellTiter-Glo ATP luminescence, 48-72 h; max response: hits give low values; note: % is set by controls: 0 for no effect and ±100 for the full control effect; nearly all actives have a fitted effect of over 60% in size
Procedure, shortened: (§2)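 Compounds were pin-transferred onto cells and incubated 48 or 72 hr at 37 degree Celsius, 95% humidity. CellTiter-Glo was added, plates sat 10 min at room temperature, then ATP-coupled luminescence was imaged as the viability read-out.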

C33A = assay: Primary qHTS to identify gynecologic anti-cancer compounds using libraries of approved drugs and bioactive compounds (AID 1345084); conditions: Gynecologic cancer cell panel viability, ATPlite luminescence, 48 h; series mostly up to 57.5 µM; note: nearly all actives have a fitted effect of over 55% in size; note: potency is the fitted concentration of half-maximal effect
Procedure, shortened: as §1

CRL-7250 = normal cell line; assay: Cytotoxic Profiling of Annotated Libraries Using Quantitative High-Throughput Screening (AID 1296008); conditions: Five cell lines viability, CellTiter-Glo ATP luminescence, 48-72 h; max response: hits give low values; note: % is set by controls: 0 for no effect and ±100 for the full control effect; nearly all actives have a fitted effect of over 60% in size
Procedure, shortened: as §2

CCOC(=O)c1ccc(-c2ccc(OC(=O)N(C)Cc3cccc(-c4ccncc4)c3)cc2)cc1
inactive: Potency [1] | Potency [2] | Potency [3] | Potency [4] | outcome [5] | Potency [6] | Potency (CAOV3) | Potency (CASKI) | Potency (Es-2) | Potency (HeLa) | Potency (Hek293T) | Potency (JEG-3) | Potency (OV90) | Potency (PA-1) | Potency (Tov-21-G) | Potency (Tov112D)

C[C@@H]1O[C@@H](O[C@H]2CC[C@@]3(C)C(CC[C@@H]4C3CC[C@]3(C)[C@@H](C5=CC(=O)OC5)CC[C@]43O)C2)[C@H](O[C@@H]2O[C@H](CO)[C@@H](O)[C@H](O)[C@H]2O)[C@H](O)[C@H]1O (stereo partly drawn)
inactive: Potency [2] | Potency [7] | Potency [3] | Potency [4] | outcome [5] | Potency [6] | max response (NIH3T3) -13.4%
active: Potency [1] 485 nM | Potency (C33A) 562 nM | Potency (CAOV3) 1000 nM | Potency (Es-2) 891 nM | Potency (HeLa) 1260 nM | Potency (Hek293T) 891 nM | Potency (JEG-3) 2820 nM | Potency (PA-1) 1000 nM | Potency (Tov-21-G) 708 nM | Potency (Tov112D) 224 nM

CC[C@@H]1/C=C/C=C/C[C@H](C)C(O)[C@](C)(O)C(=O)[C@H](C)C(O)[C@H](C)C(=O)[C@H](C)[C@@H](O)[C@H](C)/C=C/C(=O)O[C@H]2[C@@H](C)[C@@H](CC1)O[C@]1(O[C@H](C[C@H](C)O)[C@H](C)CC1=O)[C@@H]2C (stereo partly drawn)
inactive: Potency [2] | Potency [3] | Potency [4] | activity, negative = inhibition [6] -0.681% [at 11.6 µM] | max response (NIH3T3) -27% | activity change, negative = cytotoxicity (CAOV3) -25.5% [at 11.6 µM] | activity change, negative = cytotoxicity (CASKI) -1.41% [at 11.6 µM] | activity change, negative = cytotoxicity (Es-2) -1.68% [at 11.6 µM] | activity change, negative = cytotoxicity (JEG-3) 22.8% [at 11.6 µM] | activity change, negative = cytotoxicity (Tov-21-G) 25.5% [at 11.6 µM] | activity change, negative = cytotoxicity (Tov112D) -13.7% [at 11.6 µM]

CC(=O)NCCCOc1ccc(C(=O)N2CCC(N3C(=O)CCc4ccccc43)CC2)cc1
inactive: Potency [1] | Potency [2] | Potency [7] | Potency [3] | Potency [4] | outcome [5] | Potency [6] | max response (CRL-7250) 0.176% | max response (NIH3T3) -14% | Potency (C33A) | Potency (CASKI) | Potency (Es-2) | Potency (HeLa) | Potency (Hek293T) | Potency (JEG-3) | Potency (OV90) | Potency (PA-1) | Potency (Tov-21-G) | Potency (Tov112D)

C/C=C(\C)C(=O)OC1C2C3(C)CCC(OC4CC(OC)C(OC5OC(C)C(O)C(OC)C5O)C(C)O4)CC3CCC23OC32CCC(C(C)=O)C2(C)C1OC(=O)/C(C)=C/C (stereo not drawn)
inactive: activity change, negative = cytotoxicity [1] -5.07% [at 9.29 µM] | Potency [2] | Potency [7] | Potency [3] | Potency [4] | activity change, negative = inhibition [5] 0.886% [at 11.6 µM] | activity, negative = inhibition [6] 2.09% [at 11.6 µM] | max response (CRL-7250) -2.9% | max response (NIH3T3) -16.5% | activity change, negative = cytotoxicity (C33A) 10.6% [at 11.6 µM] | activity change, negative = cytotoxicity (CAOV3) 0.328% [at 11.6 µM] | activity change, negative = cytotoxicity (CASKI) -3.16% [at 11.6 µM] | activity change, negative = cytotoxicity (Es-2) -0.14% [at 11.6 µM] | activity change, negative = cytotoxicity (HeLa) 13% [at 11.6 µM] | activity change, negative = cytotoxicity (Hek293T) 2.72% [at 11.6 µM] | activity change, negative = cytotoxicity (JEG-3) 7.67% [at 11.6 µM] | activity change, negative = cytotoxicity (OV90) 2.67% [at 11.6 µM] | activity change, negative = cytotoxicity (PA-1) 2.59% [at 11.6 µM] | activity change, negative = cytotoxicity (Tov-21-G) -0.804% [at 11.6 µM] | activity change, negative = cytotoxicity (Tov112D) -1.3% [at 11.6 µM]
